High-throughput results: PubChem, several laboratories
Many of the other results were omitted from the sample, so hits are more common in it than they were.
PostGolgi yeast = growth inhibition of a yeast mutant, post-Golgi transport screen; post-Golgi transport phenotypic cell assay; inhibition, % at 10 µM; 98,000 compounds, 0.9% hits; in the data active = inhibition above about 30%;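 note: yeast cells grown in 1536-well plates; yeast grown about 18 h at 30C before absorbance read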
PostGolgi ctrl = growth of the yeast control strain, post-Golgi counter-screen; inhibition, % at 10 µM; 98,000 compounds, 5% hits; AID 738; efflux-deficient yeast background strain, growth absorbance A615, 16 h; in the data active = inhibition above about 30%
GALR2 blocker = GALR2 (human) receptor antagonism; O43603; GALR2-expressing cells, antagonist mode; inhibition, % at 4 µM; 140,000 compounds, 0.39% hits;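 note: cells stimulated with galanin 1-16 at roughly its EC80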
S1P2 agonist = S1P2 (human) receptor agonism. activation, % at 4.5 µM. AID 729. S1P2-expressing cell line, agonist reporter read-out. 97,000 compounds, 0.46% hits; in the data active = activation above about 16%
Target sequence (O95136 whole entry, looked up): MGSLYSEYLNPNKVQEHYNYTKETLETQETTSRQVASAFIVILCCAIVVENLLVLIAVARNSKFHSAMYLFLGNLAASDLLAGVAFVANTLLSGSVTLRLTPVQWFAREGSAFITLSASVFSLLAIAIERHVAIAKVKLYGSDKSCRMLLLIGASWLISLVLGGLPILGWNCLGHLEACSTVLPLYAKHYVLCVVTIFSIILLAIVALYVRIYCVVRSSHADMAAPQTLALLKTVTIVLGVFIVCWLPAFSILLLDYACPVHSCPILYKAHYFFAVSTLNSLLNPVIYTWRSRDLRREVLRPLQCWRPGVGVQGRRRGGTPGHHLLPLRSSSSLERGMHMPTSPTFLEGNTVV
GALR2 agonist = agonists of human galanin receptor 2 (GALR2) | O43603 | GALR2-expressing cells, agonist activation read-out | activation, % (test concentration not listed) | 140,000 compounds, 0.48% hits; in the data active = activation above about 5%, passing the limit was not always enough
S1P2 antag = blocks the human S1P2 receptor. inhibition, % at 5 µM. O95136. 97,000 compounds, 0.21% hits. AID 736. cell-based S1P2 antagonist assay, inhibition at 5 uM; in the data active = inhibition above about 45%;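 note: CRE beta-lactamase reporter cells expressing human S1P2 stimulated with S1P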
GALR2 ant conf = confirmation of human galanin receptor 2 (GALR2) antagonists | shares compounds with GALR2 blocker | GALR2-expressing cells, antagonist mode, inhibition | inhibition, % at 4 µM | 480 compounds, 60% hits | AID 866;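 note: cells stimulated with galanin at about its EC80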
BLA inhib ctr = beta-lactamase inhibition, GALR2 counterscreen | inhibition, % at 4.2 µM | 480 compounds, 36% hits | CHO NFAT-BLA reporter, beta-lactamase FRET, thapsigargin-stimulated | shares compounds with GALR2 blocker;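 active = inhibition above the mean inhibition across tested compounds plus 3 SD, cut at about 27% in these data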
A number is an active result. Cut-off read from the data, not from the text of the source, unless noted: active = inhibition above about 27%; inactive = the rest.

Screening Cc1ccc(/C=C(\C#N)c2nc3ccccc3[nH]2)s1 returned PostGolgi yeast inactive, PostGolgi ctrl inactive, GALR2 blocker 30, S1P2 agonist inactive, GALR2 agonist inactive, S1P2 antag inactive, GALR2 ant conf 34 and BLA inhib ctr inactive.
For Cc1ccc(Nc2ncccc2C(N)=O)cc1[N+](=O)[O-] the results were GALR2 blocker inactive and GALR2 agonist inactive.
CCOC(=O)COc1ccccc1/C=C\[N+](=O)[O-] was read as GALR2 blocker 30, GALR2 agonist inactive, GALR2 ant conf 43 and BLA inhib ctr 30.
Screening N#Cc1cn(CC(=O)N2CCc3ccccc3C2)c2ccccc12 returned GALR2 blocker inactive, S1P2 agonist inactive, GALR2 agonist inactive and S1P2 antag inactive.
Screening Cc1ccc(S(=O)(=O)/N=C(\Nc2cc(C)on2)c2ccc(Cl)cc2)cc1 returned GALR2 blocker inactive and GALR2 agonist inactive.
Screening Cn1c(=O)c(NCCc2ccccc2)c2c3c(cccc31)C(=O)c1ccccc1-2 returned PostGolgi yeast inactive, PostGolgi ctrl 48, GALR2 blocker 40, S1P2 agonist inactive, GALR2 agonist inactive, S1P2 antag inactive, GALR2 ant conf 38 and BLA inhib ctr 42.
CCCCOc1ncnc2c1[nH]c1ccccc12 was read as PostGolgi yeast inactive, PostGolgi ctrl inactive, GALR2 blocker 36, S1P2 agonist inactive, GALR2 agonist inactive, S1P2 antag inactive, GALR2 ant conf 45 and BLA inhib ctr inactive.
`O=C(Nc1ccccc1)c1ccccc1NC(=O)C1CCCCC1` gave PostGolgi yeast inactive, PostGolgi ctrl inactive, GALR2 blocker inactive, S1P2 agonist inactive, GALR2 agonist inactive and S1P2 antag inactive.
CCCCOc1ncnc2c1[nH]c1ccc(F)cc12 was read as PostGolgi yeast inactive, PostGolgi ctrl inactive, GALR2 blocker 37, S1P2 agonist inactive, GALR2 agonist inactive, S1P2 antag 63, GALR2 ant conf 35 and BLA inhib ctr inactive.
For Cc1cc(C)n2c(SCC(=O)Nc3ccc(Cl)cn3)nnc2n1 the results were PostGolgi yeast inactive, PostGolgi ctrl inactive, GALR2 blocker inactive, S1P2 agonist inactive, GALR2 agonist inactive and S1P2 antag inactive.
Cc1cccc2sc(NC(=O)C3CCN(S(=O)(=O)c4cc([N+](=O)[O-])ccc4Cl)CC3)nc12 was read as GALR2 blocker 27, GALR2 agonist inactive, GALR2 ant conf inactive and BLA inhib ctr inactive.
For CCCCN(C)CC(O)Cn1cc(/C=C/C(=O)c2cccs2)c2ccccc21 (configuration not stated) the results were GALR2 blocker 50, GALR2 agonist inactive, GALR2 ant conf 29 and BLA inhib ctr 43.
`N#C/C(=C\c1ccc(Sc2ccc(Cl)cc2)o1)c1nc2ccccc2[nH]1` gave GALR2 blocker 32, GALR2 agonist inactive, GALR2 ant conf 35 and BLA inhib ctr 29.
`Cc1ccccc1CSCC(=O)NCc1ccco1` gave GALR2 blocker inactive and GALR2 agonist inactive.
C=CCn1c(C)cc(C(=O)Cn2ncc(Cl)c(Cl)c2=O)c1C was read as GALR2 blocker 57, GALR2 agonist inactive, GALR2 ant conf 46 and BLA inhib ctr inactive.
Screening O=CN1CCN(C(=O)c2ccc([N+](=O)[O-])cc2)CC1 returned GALR2 blocker inactive and GALR2 agonist inactive.
Screening O=C(COn1nnc2ccc(C(F)(F)F)cc21)Nc1c(Cl)cccc1Cl returned GALR2 blocker inactive and GALR2 agonist inactive.
CCOC(=O)C1=C(CSc2nc(-c3ccccc3)ccc2C#N)OC(N)=C(C#N)C1c1cccnc1 (configuration not stated) was read as PostGolgi yeast 61, PostGolgi ctrl inactive, GALR2 blocker 29, S1P2 agonist inactive, GALR2 agonist inactive, S1P2 antag inactive, GALR2 ant conf 30 and BLA inhib ctr inactive.
For CN(C(=O)COc1ccccc1C(=O)NCCOc1ccccc1)c1ccccc1 the results were GALR2 blocker 29, GALR2 agonist inactive, GALR2 ant conf 43 and BLA inhib ctr inactive.
CCOC(=O)N1CCN(c2ncnc3c2[nH]c2ccc(F)cc23)CC1 was read as PostGolgi yeast inactive, PostGolgi ctrl inactive, GALR2 blocker 38, S1P2 agonist inactive, GALR2 agonist inactive, S1P2 antag 58, GALR2 ant conf 47 and BLA inhib ctr inactive.
CCNC(=O)COc1ccc(C=O)cc1OC was read as GALR2 blocker 66, GALR2 agonist inactive, GALR2 ant conf inactive and BLA inhib ctr inactive.
Screening CCCCC(=O)Nc1ccc(NC(=O)c2ccccc2[N+](=O)[O-])cc1OC returned GALR2 blocker inactive and GALR2 agonist inactive.
`CC1(c2cccc3ccccc23)NC(=O)N(CC(=O)NC2CCS(=O)(=O)C2)C1=O` (configuration not stated) gave GALR2 blocker inactive and GALR2 agonist inactive.
Cn1cnc([N+](=O)[O-])c1S(=O)(=O)c1ccc(Cl)cc1 was read as GALR2 blocker 38, GALR2 agonist inactive, GALR2 ant conf 41 and BLA inhib ctr inactive.
Screening CCSC1=C(C#N)C(c2ccccc2Cl)CC(=O)N1 (configuration not stated) returned PostGolgi yeast inactive, PostGolgi ctrl inactive, GALR2 blocker inactive, S1P2 agonist inactive, GALR2 agonist inactive and S1P2 antag inactive.
Screening C=C(C)CNC(=S)Nc1sc2c(c1C(=O)OCC)CC(C)(C)OC2 returned GALR2 blocker inactive and GALR2 agonist inactive.
For C=C(C)CNC(=S)N/N=C(\C)c1ccc(Cl)s1 the results were GALR2 blocker inactive and GALR2 agonist inactive.
`CCOC(=O)Oc1ccc2oc(=O)cc(C)c2c1` gave PostGolgi yeast inactive, PostGolgi ctrl inactive, GALR2 blocker inactive and GALR2 agonist inactive.
`CC(C)(C)NC(=O)c1cccc(NC(=O)CSc2ccccc2)c1` gave PostGolgi yeast inactive, PostGolgi ctrl inactive, GALR2 blocker inactive, S1P2 agonist inactive, GALR2 agonist inactive and S1P2 antag inactive.
CCCCOc1ccc(/C=C/C(=O)OCC(=O)N2CC(=O)Nc3ccccc32)cc1OCC was read as GALR2 blocker inactive and GALR2 agonist inactive.
`COc1ccc(NC(=O)/C(Cl)=C(/Cl)S(=O)Cc2ccccc2)cn1` (configuration not stated) gave PostGolgi yeast 107, PostGolgi ctrl 80, GALR2 blocker 105, S1P2 agonist inactive, GALR2 agonist inactive, S1P2 antag 101, GALR2 ant conf 102 and BLA inhib ctr 106.
